Data published in PubChem BioAssay AID1159580 (chemical genetic matrix, 2015).
Where “and” joins values, the source holds several entries; their conditions need not be identical. Equal entries are not always repeated. Screen size: about 5,500 compounds; about 2,000 (36%) were called active. Another 18% or so got no clear call; they are omitted. No stated cut-off is given here; in the data, active means normalized growth mostly below about 0.91 (no sharp cut-off); inconclusive means no clear call, values can overlap the other calls; inactive means mostly above about 0.92. The list shows a part of the results. Where a structure was tested more than once in an assay, its records may differ in their call.

Test: chemical genetic growth profiling, strain panel (AID 1159580);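 further: tested at 20 µM; growth read once vehicle control cultures reached saturation at 30 °C; 1 = growth at the plate median or of vehicle wells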
Details: growth OD

Measured: normalized growth

Fc1ccc(C(c2ccc(F)cc2)N2CCN(C/C=C/c3ccccc3)CC2)cc1
active: S. cerevisiae deletion strains, locus YKL160W, strain elf1, stronger effect = lower value 0.168 | S. cerevisiae deletion strains, locus YKR026C, strain gcn3, stronger effect = lower value 0.412 | S. cerevisiae deletion strains, locus YKR091W, strain srl3, stronger effect = lower value 0.444 | S. cerevisiae deletion strains, locus YLL001W, strain dnm1, stronger effect = lower value 0.293 | S. cerevisiae deletion strains, locus YLL026W, stronger effect = lower value 0.257 | S. cerevisiae deletion strains, locus YLL041C, strain sdh2, stronger effect = lower value 0.41 | S. cerevisiae deletion strains, locus YLR027C, strain aat2, stronger effect = lower value 0.306 | S. cerevisiae deletion strains, locus YLR039C, strain RIC1, stronger effect = lower value 1.36 [resistant] | S. cerevisiae deletion strains, locus YLR221C, strain rsa3, stronger effect = lower value 0.18 | S. cerevisiae deletion strains, locus YLR258W, strain gsy2, stronger effect = lower value 0.32 | S. cerevisiae deletion strains, locus YLR262C, strain YPT6 (second series), stronger effect = lower value 0.749 | S. cerevisiae deletion strains, locus YLR320W, strain mms22, stronger effect = lower value 0.137 | S. cerevisiae deletion strains, locus YLR342W, strain FKS1, stronger effect = lower value 0.25 | S. cerevisiae deletion strains, locus YLR357W, strain rsc2, stronger effect = lower value 0.544 | S. cerevisiae deletion strains, locus YLR370C, strain arc18, stronger effect = lower value 0.226 | S. cerevisiae deletion strains, locus YML120C, strain ndi1, stronger effect = lower value 0.24 | S. cerevisiae deletion strains, locus YMR058W, strain fet3, stronger effect = lower value 0.266 | S. cerevisiae deletion strains, locus YMR125W, strain sto1, stronger effect = lower value 0.17 | S. cerevisiae deletion strains, locus YMR129W, stronger effect = lower value 0.222 | S. cerevisiae deletion strains, locus YMR205C, strain PFK2, stronger effect = lower value 0.332 | S. cerevisiae deletion strains, locus YMR231W, strain pep5, stronger effect = lower value 0.794 | S. cerevisiae deletion strains, locus YNL071W, strain lat1, stronger effect = lower value 0.119 | S. cerevisiae deletion strains, locus YNL209W, strain ssb2, stronger effect = lower value 0.573 | S. cerevisiae deletion strains, locus YNL248C, strain rpa49, stronger effect = lower value 0.227 | S. cerevisiae deletion strains, locus YNL322C, strain KRE1 (second series), stronger effect = lower value 0.244 | S. cerevisiae deletion strains, locus YNR049C, strain mso1, stronger effect = lower value 0.334 | S. cerevisiae deletion strains, locus YOR001W, strain rrp6, stronger effect = lower value 0.314 | S. cerevisiae deletion strains, locus YOR070C, strain gyp1, stronger effect = lower value 0.126 | S. cerevisiae deletion strains, locus YOR080W, strain dia2, stronger effect = lower value 0.423 | S. cerevisiae deletion strains, locus YOR083W, strain WHI5, stronger effect = lower value 0.36 | S. cerevisiae deletion strains, locus YOR106W, strain vam3, stronger effect = lower value 0.33 | S. cerevisiae deletion strains, locus YOR265W, strain rbl2, stronger effect = lower value 0.251 | S. cerevisiae deletion strains, locus YOR270C, strain vph1, stronger effect = lower value 0.156 | S. cerevisiae deletion strains, locus YOR290C, strain snf2, stronger effect = lower value 0.245 | S. cerevisiae deletion strains, locus YPL051W, strain arl3, stronger effect = lower value 0.474 | S. cerevisiae deletion strains, locus YPL078C, strain atp4, stronger effect = lower value 0.316 | S. cerevisiae deletion strains, locus YPL106C, strain sse1, stronger effect = lower value 0.223 | S. cerevisiae deletion strains, locus YPL240C, strain hsp82, stronger effect = lower value 0.338
0.959 (inactive) and 0.788 (active): S. cerevisiae deletion strains, locus YNL153C, strain GIM3, stronger effect = lower value
inactive: S. cerevisiae deletion strains, locus YJR075W, strain HOC1, stronger effect = lower value 0.952 | S. cerevisiae deletion strains, locus YKL009W, strain mrt4, stronger effect = lower value 0.965 | S. cerevisiae deletion strains, locus YKL068W, stronger effect = lower value 0.982 | S. cerevisiae deletion strains, locus YKL085W, strain MDH1 (second series), stronger effect = lower value 0.974 | S. cerevisiae deletion strains, locus YKL085W, strain MDH1, stronger effect = lower value 0.974 | S. cerevisiae deletion strains, locus YKL190W, strain CNB1, stronger effect = lower value 0.974 | S. cerevisiae deletion strains, locus YKR001C, strain vps1, stronger effect = lower value 0.972 | S. cerevisiae deletion strains, locus YLR058C, strain SHM2, stronger effect = lower value 0.981 | S. cerevisiae deletion strains, locus YLR102C, strain apc9, stronger effect = lower value 0.988 | S. cerevisiae deletion strains, locus YLR113W, strain HOG1, stronger effect = lower value 0.963 | S. cerevisiae deletion strains, locus YLR262C, strain YPT6, stronger effect = lower value 1.34 | S. cerevisiae deletion strains, locus YLR268W, strain sec22, stronger effect = lower value 0.933 | S. cerevisiae deletion strains, locus YLR330W, strain CHS5, stronger effect = lower value 0.988 | S. cerevisiae deletion strains, locus YLR342W, strain FKS1 (second series), stronger effect = lower value 0.981 | S. cerevisiae deletion strains, locus YLR371W, strain rom2, stronger effect = lower value 0.969 | S. cerevisiae deletion strains, locus YLR384C, strain iki3, stronger effect = lower value 0.957 | S. cerevisiae deletion strains, locus YLR418C, strain cdc73, stronger effect = lower value 0.993 | S. cerevisiae deletion strains, locus YML016C, strain PPZ1, stronger effect = lower value 0.992 | S. cerevisiae deletion strains, locus YML032C, strain rad52, stronger effect = lower value 0.948 | S. cerevisiae deletion strains, locus YML124C, strain tub3, stronger effect = lower value 0.991 | S. cerevisiae deletion strains, locus YMR078C, strain ctf18, stronger effect = lower value 0.966 | S. cerevisiae deletion strains, locus YMR223W, strain ubp8, stronger effect = lower value 0.988 | S. cerevisiae deletion strains, locus YMR263W, strain SAP30, stronger effect = lower value 0.968 | S. cerevisiae deletion strains, locus YMR307W, strain GAS1, stronger effect = lower value 1.28 and 0.996 | S. cerevisiae deletion strains, locus YNL067W, strain RPL9B, stronger effect = lower value 0.964 | S. cerevisiae deletion strains, locus YNL128W, strain TEP1, stronger effect = lower value 0.969 | S. cerevisiae deletion strains, locus YNL183C, strain NPR1, stronger effect = lower value 0.927 | S. cerevisiae deletion strains, locus YNL197C, strain WHI3, stronger effect = lower value 1.08 | S. cerevisiae deletion strains, locus YNL233W, strain BNI4, stronger effect = lower value 0.981 | S. cerevisiae deletion strains, locus YNL250W, strain rad50, stronger effect = lower value 0.992 | S. cerevisiae deletion strains, locus YNL271C, strain bni1, stronger effect = lower value 0.984 | S. cerevisiae deletion strains, locus YNL298W, strain CLA4, stronger effect = lower value 0.99 | S. cerevisiae deletion strains, locus YNL307C, strain MCK1, stronger effect = lower value 0.992 | S. cerevisiae deletion strains, locus YNL322C, strain KRE1, stronger effect = lower value 0.989 and 0.962 | S. cerevisiae deletion strains, locus YNR052C, strain pop2, stronger effect = lower value 0.933 | S. cerevisiae deletion strains, locus YOL006C, strain TOP1, stronger effect = lower value 0.81 | S. cerevisiae deletion strains, locus YOL012C, strain htz1 1.09 | S. cerevisiae deletion strains, locus YOL147C, strain pex11, stronger effect = lower value 0.984 | S. cerevisiae deletion strains, locus YOR061W, strain CKA2, stronger effect = lower value 0.982 | S. cerevisiae deletion strains, locus YOR069W, strain VPS5, stronger effect = lower value 0.995 | S. cerevisiae deletion strains, locus YOR083W, strain WHI5 (second series), stronger effect = lower value 1.05 | S. cerevisiae deletion strains, locus YOR136W, strain idh2, stronger effect = lower value 0.989 | S. cerevisiae deletion strains, locus YOR144C, strain elg1, stronger effect = lower value 0.982 | S. cerevisiae deletion strains, locus YOR184W, strain ser1, stronger effect = lower value 1.03 | S. cerevisiae deletion strains, locus YOR231W, strain MKK1, stronger effect = lower value 1 | S. cerevisiae deletion strains, locus YOR316C, strain cot1, stronger effect = lower value 0.967 | S. cerevisiae deletion strains, locus YPL055C, strain LGE1, stronger effect = lower value 0.96 | S. cerevisiae deletion strains, locus YPL241C, strain CIN2, stronger effect = lower value 0.981 | S. cerevisiae deletion strains, locus YPL256C, strain CLN2, stronger effect = lower value 0.97 | S. cerevisiae deletion strains, locus YPR119W, strain clb2, stronger effect = lower value 0.979 | S. cerevisiae deletion strains, locus YPR141C, strain kar3, stronger effect = lower value 0.999 | S. cerevisiae deletion strains, locus YPR163C, strain tif3, stronger effect = lower value 0.959 | S. cerevisiae deletion strains, locus YPR167C, strain met16, stronger effect = lower value 0.964 | S. cerevisiae deletion strains, strain wtn01, stronger effect = lower value 0.957 | S. cerevisiae strains, strain wild type, stronger effect = lower value 0.984
